Several values for one entry are separate records, joined by “and”; a condition that tells them apart may be missing. Identical values can stand only once. Records with an inconclusive call do not appear. Some compounds were tested as several samples or in several runs, with calls that do not always agree. Activity calls are given as the source filed them. The call rests on the fitted dose curve; in most records, active means well fitted cell-killing curve with a large enough effect; inconclusive means small, poorly fitted or top-dose-only effect, or effect the other way; inactive means no such curve, though single readings can be large or run the other way. Peptide text beside a SMILES is read from it. * marks the point of attachment. Cbz = O=C(OCc1ccccc1)*
Potency means the concentration at half of the fitted maximal effect.

One test can be described thus: Viability qHTS for spleen associated tyrosine kinase inhibitor (SYKi) naive MV4-11 cells (AID 1963823). Further: nearly all actives have a fitted effect of over 40% in size. As to conditions: MV4-11 AML viability, CellTiter-Glo luminescence, 72 h; series mostly up to 45 µM. The method in brief:
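CellTiter-Glo luminescence, 10 min room-temperature incubation, gave viability. Cells: naive MV4-11 (500/well), treated 72 hr at 37 C, 5% CO2.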
As for `CCS(=O)(=O)c1cccc(-c2cc(C(=O)NC3CCN(C)CC3)c(C)c3[nH]c4ncc(C)cc4c23)c1`, the Potency is 40.4 nM (active) and 59 nM (active). On the same count and under the same terms, the result for `COc1ccc2c(Oc3ccc(NC(=O)c4c(C)n(CC(C)(C)O)n(-c5ccccc5)c4=O)cc3F)ccnc2c1` reads 0.0934 µM (active); that for `CN1CCN(Cc2ccc(NC(=O)Nc3ccc(Oc4cc(NC(=O)C5CC5)ncn4)cc3)cc2C(F)(F)F)CC1`, “inactive”; that for `Cc1cc(Nc2ncc(Cl)c(Nc3ccccc3S(=O)(=O)C(C)C)n2)c(OC(C)C)cc1C1CCNCC1`, 2.59 µM (active).

For `CC(C)Oc1cc(Nc2nc(N[C@@H](C)c3ccc(F)cn3)ncc2Cl)[nH]n1`, the Potency was 0.058 µM (active). Same read-out and setting: the result for `Cc1ccn(-c2ccc(-c3ncco3)cc2)c(=O)c1-c1ccc2nc(N)ncc2c1` reads 1.64 µM (active); that for `CC#C[C@]1(O)CC[C@H]2[C@@H]3CCC4=CC(=O)CCC4=C3[C@@H](c3ccc(N(C)C)cc3)C[C@@]21C`, 18.6 µM (active); that for `Oc1ccc2ccccc2c1SSc1c(O)ccc2ccccc12`, 5.9 µM (active) and 11.6 µM (active). Same read-out and setting: the result for `N[C@@H](Cc1cc(I)c(Oc2cc(I)c(O)c(I)c2)c(I)c1)C(=O)O` reads “inactive”. Take `Cc1ccccc1-n1c(Cn2nc(-c3cccc(O)c3)c3c(N)ncnc32)nc2cccc(C)c2c1=O`: the Potency is 6.61 µM (active). Take `Cc1nc(-c2ccc(OCC(C)C)c(C#N)c2)sc1C(=O)O`: the Potency result was “inactive”. Same read-out and setting: the result for `C=CC(=O)N1CCc2ccc(-n3c(=O)ccc4cnc5ccc(-c6cnn(C)c6)cc5c43)cc21` reads 0.632 µM (active). Regarding `Cc1cc(O)c2c(c1)C(=O)c1cccc(O)c1C2=O`, the Potency result was “inactive”.

Turning to `Cc1onc(-c2ccccc2Cl)c1C(=O)N[C@@H]1C(=O)N2[C@@H]1SC(C)(C)[C@@H]2C(=O)O`, the Potency entry was “inactive”.

On to `CCC(=O)N[C@H]1CC[C@H](C(=O)N(C)c2ccc(-c3nc4ccccc4o3)cc2)C1`, for which the Potency is 14.8 µM (active).

For `Cc1cnc(Nc2ccc(OCCN3CCCC3)cc2)nc1Nc1cccc(S(=O)(=O)NC(C)(C)C)c1`, the Potency was 146 nM (active) and 186 nM (active). Same read-out and setting: the result for `O=C(O)c1cc(=O)c2c(OCC(O)COc3cccc4oc(C(=O)O)cc(=O)c34)cccc2o1` reads “inactive”; that for `Nc1ccccc1NC(=O)c1ccc(CNC(=O)OCc2cccnc2)cc1`, 651 nM (active) and 742 nM (active). Consider `c1ccc2c(Oc3nc(Nc4ccc(N5CCOCC5)cc4)c4ncn(C5CCCCC5)c4n3)cccc2c1`, for which the Potency was 1.84 µM (active) and 2.35 µM (active). `Cc1cnc(Nc2ccc(CN3CCOCC3)cc2)nc1Nc1cccc(S(=O)(=O)NC(C)(C)C)c1`: the Potency was 0.164 µM (active). Consider `Cc1cnc(C(=O)O)c[n+]1[O-]`, for which the Potency entry is “inactive”.

As to `N=c1ccn2c(n1)O[C@H]1[C@@H](O)[C@@H](CO)O[C@H]12`, the Potency is 2.95 µM (active). On the same count and under the same terms, the result for `C#Cc1cccc(Nc2ncnc3cc(OC)c(OCCCCCCC(=O)NO)cc23)c1` reads 291 nM (active) and 372 nM (active). Take `Cc1cc(CN2CCN(c3c(Br)cnc4nc(-c5ccc(N6CCN(C)CC6)cc5)[nH]c34)CC2)no1`: the Potency was 0.0231 µM (active). For the compound `Cc1noc(NS(=O)(=O)c2ccc(N)cc2)c1C`, the Potency entry was “inactive”. Still for that read-out and setting: as for `CCOC(=O)c1ccc(C#Cc2ccc3c(c2)C(C)(C)CCS3)nc1`, the figure is 5.25 µM (active).

For `NNC(=O)c1ccncc1`, the Potency result is “inactive”.

The next test can be described thus: Viability qHTS for spleen associated tyrosine kinase inhibitor (SYKi) drug resistant MV4-11 cells (AID 1963824). Further: nearly all actives have a fitted effect of over 35% in size. The settings on record: SYKi-resistant MV4-11 viability, CellTiter-Glo, 72 h; series mostly up to 45 µM. Put shortly: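 SYK-inhibitor-resistant MV4-11 AML cells were seeded at 500 per well onto compound and cultured 72 hours (37 °C, 5% CO2). CellTiter-Glo was then added, and after 10 min at room temperature, luminescence gave viability.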
(qHTS replaces the single test concentration by a dilution series.)
For the compound `N#Cc1c(N(CC(=O)O)CC(=O)O)sc(C(=O)O)c1CC(=O)O`, the Potency entry was “inactive”. On to `CNC1CCC(N(Cc2cccc(-c3ccncc3)c2)C(=O)c2sc3ccccc3c2Cl)CC1` (configuration not stated), for which the Potency was 5.8 µM (active) and 5.25 µM (active). For `CN(C)S(=O)(=O)c1ccc2c(c1)C(=Cc1cc3c([nH]1)CCCC3)C(=O)N2`, the Potency was 1.66 µM (active).

On to `O=C1N(c2ccccc2)c2ccccc2C1(Cc1ccncc1)Cc1ccncc1`, for which the Potency result is “inactive”.

Take `OC(Cn1cncn1)(Cn1cncn1)c1ccc(F)cc1F`: the Potency result is “inactive”. In the case of `Cc1nc(N)ncc1-c1nc(N2CCOCC2)c2sc(C(C)(C)O)cc2n1`, the Potency was 3.66 µM (active) and 5.9 µM (active). On the same count and under the same terms, the result for `CCCCCCCCCCCCCC(=O)N[C@H](CO)[C@H](O)c1ccc([N+](=O)[O-])cc1` reads 23.5 µM (active).

Take `CN1CCN(CCCN2c3ccccc3Sc3ccc(C(F)(F)F)cc32)CC1`: the Potency is 6.99 µM (active) and 21.1 µM (active) and 11.8 µM (active). As to `O=C(Nc1cccc(Cl)c1)Nc1ncc(CCNc2ncnc3ccsc23)s1`, the Potency was 0.0326 µM (active). Consider `O=C(O)Cc1cccc(OCCCN(Cc2cccc(C(F)(F)F)c2Cl)CC(c2ccccc2)c2ccccc2)c1`, for which the Potency is 16.6 µM (active). On the same count and under the same terms, as for `COc1ccc(C2CNC(=O)C2)cc1OC1CCCC1` (configuration not stated), the entry is “inactive”.

Consider `CC(C)c1cnn2c(NCc3ccccc3)cc(N[C@@H](CO)[C@H](O)CO)nc12`, for which the Potency is 820 nM (active) and 263 nM (active). `CC(C)C[C@@H](C=O)NC(=O)[C@H](CC(C)C)NC(=O)[C@H](CC(C)C)NC(=O)OCc1ccccc1` (Cbz-Leu-Leu-Leu-aldehyde): the Potency was 1.05 µM (active). Regarding `CCS(=O)(=O)c1cccc(-c2cc(C(=O)NC3CCN(C)CC3)c(C)c3[nH]c4ncc(C)cc4c23)c1`, the Potency is 36 nM (active) and 66.1 nM (active).

As to `COc1ccc2c(Oc3ccc(NC(=O)c4c(C)n(CC(C)(C)O)n(-c5ccccc5)c4=O)cc3F)ccnc2c1`, the Potency is 0.148 µM (active). `CN1CCN(Cc2ccc(NC(=O)Nc3ccc(Oc4cc(NC(=O)C5CC5)ncn4)cc3)cc2C(F)(F)F)CC1`: the Potency entry is “inactive”. Still for that read-out and setting: as for `Cc1cc(Nc2ncc(Cl)c(Nc3ccccc3S(=O)(=O)C(C)C)n2)c(OC(C)C)cc1C1CCNCC1`, the figure is 2.31 µM (active) and 2.35 µM (active); as for `CC(C)Oc1cc(Nc2nc(N[C@@H](C)c3ccc(F)cn3)ncc2Cl)[nH]n1`, 372 nM (active) and 46.1 nM (active); as for `Cc1ccn(-c2ccc(-c3ncco3)cc2)c(=O)c1-c1ccc2nc(N)ncc2c1`, 2.31 µM (active).

For `CC#C[C@]1(O)CC[C@H]2[C@@H]3CCC4=CC(=O)CCC4=C3[C@@H](c3ccc(N(C)C)cc3)C[C@@]21C`, the Potency is 21.1 µM (active) and 16.6 µM (active).

In the case of `Oc1ccc2ccccc2c1SSc1c(O)ccc2ccccc12`, the Potency was 5.25 µM (active) and 9.2 µM (active). For the compound `N[C@@H](Cc1cc(I)c(Oc2cc(I)c(O)c(I)c2)c(I)c1)C(=O)O`, the Potency result is “inactive and 1.61 µM (active)”.

As to `Cc1ccccc1-n1c(Cn2nc(-c3cccc(O)c3)c3c(N)ncnc32)nc2cccc(C)c2c1=O`, the Potency is 11.6 µM (active). Still for that read-out and setting: as for `Cc1nc(-c2ccc(OCC(C)C)c(C#N)c2)sc1C(=O)O`, the entry is “inactive”. Turning to `C=CC(=O)N1CCc2ccc(-n3c(=O)ccc4cnc5ccc(-c6cnn(C)c6)cc5c43)cc21`, the Potency is 0.091 µM (active).

Take `Cc1cc(O)c2c(c1)C(=O)c1cccc(O)c1C2=O`: the Potency entry is “inactive”. As for `Cc1onc(-c2ccccc2Cl)c1C(=O)N[C@@H]1C(=O)N2[C@@H]1SC(C)(C)[C@@H]2C(=O)O`, the Potency result was “inactive”.

Take `CCC(=O)N[C@H]1CC[C@H](C(=O)N(C)c2ccc(-c3nc4ccccc4o3)cc2)C1`: the Potency was 14.8 µM (active). Still for that read-out and setting: as for `Cc1cnc(Nc2ccc(OCCN3CCCC3)cc2)nc1Nc1cccc(S(=O)(=O)NC(C)(C)C)c1`, the figure is 366 nM (active) and 417 nM (active). As to `O=C(O)c1cc(=O)c2c(OCC(O)COc3cccc4oc(C(=O)O)cc(=O)c34)cccc2o1`, the Potency entry was “inactive”. The same measure, in the same setting: the result for `Nc1ccccc1NC(=O)c1ccc(CNC(=O)OCc2cccnc2)cc1` reads 366 nM (active) and 468 nM (active). In the case of `c1ccc2c(Oc3nc(Nc4ccc(N5CCOCC5)cc4)c4ncn(C5CCCCC5)c4n3)cccc2c1`, the Potency is 1.84 µM (active) and 4.17 µM (active). On the same count and under the same terms, the result for `Cc1cnc(Nc2ccc(CN3CCOCC3)cc2)nc1Nc1cccc(S(=O)(=O)NC(C)(C)C)c1` reads 372 nM (active) and 326 nM (active).

`Cc1cnc(C(=O)O)c[n+]1[O-]`: the Potency entry is “inactive”. On the same count and under the same terms, as for `N=c1ccn2c(n1)O[C@H]1[C@@H](O)[C@@H](CO)O[C@H]12`, the figure is 3.32 µM (active). The same measure, in the same setting: as for `C#Cc1cccc(Nc2ncnc3cc(OC)c(OCCCCCCC(=O)NO)cc23)c1`, the figure is 231 nM (active) and 296 nM (active); as for `Cc1cc(CN2CCN(c3c(Br)cnc4nc(-c5ccc(N6CCN(C)CC6)cc5)[nH]c34)CC2)no1`, 29.1 nM (active) and 105 nM (active); as for `Cc1noc(NS(=O)(=O)c2ccc(N)cc2)c1C`, “inactive”. The same measure, in the same setting: the result for `CCOC(=O)c1ccc(C#Cc2ccc3c(c2)C(C)(C)CCS3)nc1` reads 3.76 µM (active).

`NNC(=O)c1ccncc1`: the Potency entry was “inactive”.
